hERG WT inh = inhibitors of human wildtype KCNH2 potassium channel; Q12809; U2OS, BacMam KCNH2, thallium flux FluxOr; active compounds read low; activity change, % at 1.84 µM; 340,000 tested, 0.37% active; AID 720551;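 active = maximum activity change below -70%; inconclusive = maximum activity change between -70% and -50%; inactive = maximum activity change above -50%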
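U2OS cells were transduced with wild-type KCNH2 virus (2.03 x 10^8 / mL) for 4 h at room temperature, then cultured overnight at 37 C. Thallium flux was read with FluxOr dye. Rate constants were normalized to DMSO controls.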
KCNH2 3.1 block = inhibitors of human KCNH2 3.1 potassium channel isoform | 340,000 tested, 0.95% active | activity change, % (tested at about 1.8 µM) | AID 720553 | U2OS KCNH2 3.1, thallium flux FluxOr; active compounds read low;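 active = maximum activity change below -70%; inconclusive = maximum activity change from -70% to -50%; inactive = maximum activity change above -50%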;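 also: thallium influx rate constant from kinetic fluorescence after stimulation buffer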
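Measured as rate of thallium-driven FluxOr signal in transduced U2OS cells carrying the 3.1 channel, read kinetically for 2 min upon stimulation; values are rate constants scaled to DMSO control wells.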
RXFP1 antag = antagonists of human relaxin receptor RXFP1 | Q9HBX9 | activity change, negative = inhibition, % at 57.5 µM | HEK293-RXFP1, relaxin-stimulated cAMP HTRF, 30 min; active compounds read low | 350,000 tested, 0.59% active | AID 1259400;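 active = activity change of -60% or lower, but not beyond a set lower limit; inconclusive = change between -60% and -40%, or beyond the set limit; inactive = change above -40%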
pAkt inh = blocks phosphorylation of Akt | Neuro2A IGF-stimulated pAkt S473 HTRF, 20 min; active compounds read low | activity change, % for hits at 50 µM | 360,000 tested, 0.32% active; in the data active = activity change below about -80%; inconclusive = mostly about -51% to -80%
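Single-point screen (50 µM final compound) in Neuro2A cells stimulated 20 min with 6 nM IGF at 37 deg C. After lysis, Ser473-phosphorylated Akt read by HTRF (ex 330 nm, em 615/665 nm) as the 665/615 ratio.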
RXFP1 agonist = RXFP1 (human) receptor agonism; HEK293T-RXFP1 cAMP TR-FRET, 30 min; response scale: percent of porcine relaxin response, buffer zero; Potency, µM (titrated, usually from 57.5 µM), inactives show at the top dose activation, hits mostly activators; Q9HBX9; 370,000 tested, 0.3% active; active = well fitted activation curve with a large enough effect; inconclusive = small, poorly fitted or top-dose-only effect; also: potency is read from the fitted curve at half-maximal effect; nearly all actives have a fitted effect of over 60% in size
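cAMP rise read by TR-FRET after 30 min, 37C compound exposure (up to 58 uM) in RXFP1-transfected HEK293 cells with Ro 20174 present. EC50 from Hill-equation fits, with 29 nM porcine relaxin as 100% and buffer as basal.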
An asterisk follows results filed as active; i = inactive; ? = inconclusive; . = no result given. Hits are enriched below; roughly 1.7% of the tested compounds scored in any of these assays. % is scaled to controls: 0 for no effect and ±100 for the full control effect.

SMILES	hERG WT inh	KCNH2 3.1 block	RXFP1 antag	pAkt inh	RXFP1 agonist
FC(F)(F)c1cccc(NC(=S)NC2CCCC2)c1	-0.6	-106.5*	-8.7	i	1.6%
Cc1ccc(C)c(N2CCN(C(=O)CN3CCSc4ccccc43)CC2)c1	.	.	.	.	-3.1%
Cc1cccc(NC(=O)Cn2nnc(-c3ccc(CN4CCCC4)cc3)n2)c1C	-1.5	3.2	2.0	i	0.7%
Cc1ccc(C(=O)N2CCCCC2)cc1NC1=C(Cl)C(=O)N(Cc2ccccc2)C1=O	8.6	-25.4	-16.6	i	1.8%
COc1ccc(S(=O)(=O)N2CC(C(=O)O)Oc3ccc(CC(=O)O)cc32)cc1 (stereo not drawn)	-32.9	2.5	4.9	-123.4%*	2.0%
Cc1ccc(S(=O)(=O)N(C)CC(O)Cn2c3ccccc3c3ccccc32)cc1 (stereo not drawn)	25.0	-2.8	-5.1	-113.6%*	1.6%
COc1cc2nc(SCC(=O)Nc3cccc(C)c3)n3nc(CCn4c(C)nc5ccccc54)nc3c2cc1OC	.	.	-3.8	.	17.8µM*
C[C@H](O)[C@@H]1C(=O)N2CCc3ccc(N4CCN(C)CC4)cc3[C@@H]2C[C@@H]1N(C)C(=O)NC1CCCCC1	2.3	11.4	.	i	.
COC(=O)c1[nH]c2ccc(Br)cc2c1NC(=O)CN1CCN(C2CCCCC2)CC1	-46.3	?	-63.2*	i	-0.1%
CCOC(=O)c1cc(-c2ccccc2)n(-c2cccc(C(=O)N(C)c3ccc(C)cc3)c2)c1C	.	.	-62.7*	.	-0.9%
Cc1ccc(S(=O)(=O)N(CC(O)CN2CCCCC2)c2ccccc2)cc1 (stereo not drawn)	24.0	-32.4	.	i	1.5%
CCCC(C)C(=O)Nc1cccc(NC(C)=O)c1 (stereo not drawn)	-20.7	-92.5*	-19.1	i	-0.3%
CC(C)(Oc1ccc(Cl)cc1)C(=O)Nc1cccc(-c2cn3cccnc3n2)c1	.	.	-1.1	.	5.6%
Cc1[nH]n(-c2ccc([N+](=O)[O-])cc2)c(=O)c1C=NCC1CCCO1 (stereo not drawn)	-20.9	24.0	-7.6	i	17.8%
O=C(Oc1cccc(NC(=O)c2ccccc2Cl)c1)c1ccc([N+](=O)[O-])cc1	-186.3*	-12.8	10.0	i	-0.3%
O=[N+]([O-])c1c(Nc2ccccc2O)ccc2nonc12	-7.5	3.6	-31.3	i	4.0%
CCC1=Nc2cc(C(=O)NCCCN3CCN(C)CC3)ccc2Sc2ccccc21	1.9	-3.5	7.7	i	-1.0%
COCCNC(=O)C1(C)CCCN(C(=O)c2ccccc2C(F)(F)F)C1 (stereo not drawn)	.	.	.	i	.
O=C(CSc1nc2ncc(Br)cc2[nH]1)c1cccc([N+](=O)[O-])c1	-7.8	1.6	-1.9	i	0.0%
Cc1nc2ccccn2c1C(=O)NNC(=S)Nc1ccccc1	0.9	7.9	-89.4*	i	5.8%
O=C(Nn1cnnc1)c1cc2cc(Br)ccc2oc1=O	4.2	6.9	10.8	-93.3%*	1.3%
Cc1nc2cc(NC(=O)Nc3cccc([N+](=O)[O-])c3)ccc2n1C	1.6	-74.6*	13.0	i	-0.8%
Cc1cc2cc(C)c(NCCNC(=O)c3ccccc3)nc2cc1C	7.4	2.0	-4.9	i	0.8%
CC[C@@H](C)[C@H](NC(=O)OC(C)(C)C)c1nnc(S(=O)(=O)Cc2cc(C)ccc2C)o1	30.3	-5.7	?	-127.2%*	-0.1%
COc1ccc(CN2C(=O)C(C)N(C(=O)c3c(F)cccc3F)c3ccccc32)cc1 (stereo not drawn)	-2.9	11.1	16.3	i	2.5%
SMILES	hERG WT inh	KCNH2 3.1 block	RXFP1 antag	pAkt inh	RXFP1 agonist
COc1ccc(NC(=O)c2cccc(N3C(=O)C4C5C=CC(C5)C4C3=O)c2)c(OC)c1 (stereo not drawn)	19.6	7.5	7.2	i	-0.3%
CC1CCCN(S(=O)(=O)c2cccc(-c3cn4cccnc4n3)c2)C1 (stereo not drawn)	6.5	-109.7*	.	i	6.1%
COc1cccc(-n2c(-c3ccc(C)cc3)cc3c2CC(C)(C)CC3=O)c1	.	.	-2.8	.	-2.5%
CC(C)C[C@H]1CN=C(Nc2ccccc2)N1CC1CCC(C)CC1 (stereo partly drawn)	11.7	-82.7*	.	i	0.2%
O=C(NCc1ccccc1)N1CCN(c2ccccc2)CC1	-6.8	-17.0	-17.8	i	-0.1%
Cc1ccc2c(C)cc(=S)[nH]c2c1	-11.7	6.1	8.2	i	28.2µM*
Cc1cc(C)c(S(=O)(=O)/N=C2/C=C(SCC(=O)O)C(=O)c3ccccc32)cc1C	4.6	-117.2*	-23.2	i	-1.5%
COc1ccc(CCC(=O)NCc2ccc3c(c2)CCN3C(=O)c2cccc(C)c2)cc1	.	.	-96.1*	.	1.1%
CSC(=Nc1ccccc1)N=C(SCc1ccccc1)N(C)C	?	14.0	-100.2*	i	.
CS(=O)(=O)c1ccc2nc(NC(=O)c3ccc(Cn4cc(Br)cn4)o3)sc2c1	-5.7	-94.8*	-19.2	i	0.6%
CC(C)OCC(O)CN1CCNCC1 (stereo not drawn)	-17.5	-2.8	8.6	-115.4%*	0.0%
COc1ccccc1NS(=O)(=O)c1ccc(C(=O)N2CCCCCCC2)cc1	-2.0	13.4	9.9	i	-1.6%
OCC1(CCOc2ccccc2)CCN(Cc2ccccc2OC(F)F)CC1	4.7	-99.0*	0.5	i	-0.5%
O=C(N/N=C/c1ccc(O)c(Br)c1)c1cc2c(ccc3ccccc32)o1	0.0	-12.5	-3.3	i	0.5%
Cc1ccc(N(Cc2cccs2)C(=O)C(C)Oc2ccc(Cl)c(C)c2)cc1 (stereo not drawn)	.	.	-99.9*	.	-2.0%
O=C(Nc1c(-c2ccccc2)nc2ccccn12)c1ccccc1	5.2	3.1	-2.9	i	2.0%
COc1ccc(C2C(C(=O)Nc3cc(C)on3)c3ccccc3C(=O)N2C)cc1 (stereo not drawn)	-4.9	5.3	-7.9	i	3.9%
Cc1nc(OCC(C)C)c2sc3nc4c(cc3c2n1)COC(C)(C)C4	7.4	-2.0	-103.5*	i	1.5%
CCOC(=O)NC(=O)CSc1nnc(C)s1	-1.4	-79.2*	-26.0	i	2.7%
CCC(C)(C)NC(=O)Nc1cc(Cl)ccc1OC	1.3	-80.9*	-5.8	i	-1.5%
CC1=Nc2ccccc2N=C(NC(=O)/C=C/C(=O)O)C1c1ccccc1 (stereo not drawn)	-19.6	-6.3	-22.8	i	1.7%
COC(C[C@H](O)C[C@@H](O)[C@H](C)OCc1ccccc1)OC	-8.3	-1.9	.	i	1.4%
O=c1[nH]cnc2c1c(-c1ccccc1)cn2-c1ccccc1	-0.3	-6.3	-75.1*	.	0.3%
CCN(CC)c1ccc(NC(=O)Nc2ccccc2C(F)(F)F)cc1	1.3	-1.2	-8.0	-115.8%*	-2.6%
CC(=O)NC(Cc1ccccc1)C(=O)N1CCN(C(=O)c2cccs2)CC1 (stereo not drawn)	5.5	-94.5*	5.6	i	11.0%
COc1ccc(C(=O)NC2CC3CCCC(C2)N3Cc2ccccc2)cc1 (stereo not drawn)	33.6	-2.8	-1.4	i	0.1%
